# Screen size: about 1,100 compounds; about 210 (19%) were called active. The rule behind the calls is not given here. The list is a sample of the results. Potency and affinity values are given separately.
# Assay: host cell cytotoxicity, dose response, cytotoxicity control for SV40 T antigen inhibitor project, selected hits (AID 2102);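 note: cells exposed to compounds for 72 hours; 100% = mean of untreated cell control wells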
# Details: Host cell viability cytotoxicity counter-screen; series mostly up to 50 µM; viability: at the top concentration
row,Structure (SMILES),viability
1,CNC(=O)c1ccc(-c2sc3nc(N4CCOCC4)c4c(c3c2N)CC(C)(C)OC4)o1,92.8% (inactive)
2,CN1CC(C(=O)O)Cc2c1ccc1ccccc21 (configuration not stated),108% (inactive)
3,COc1cc(C(=O)Nc2ccc(O)cc2)ccc1OC(C)=O,102% (inactive)
4,CN(C)c1ccc(NC(N)=S)cc1,99.6% (inactive)
5,COc1cc(/C=N/NC(=O)c2cccc(S(=O)(=O)N3CCCC3)c2)ccc1O,108% (inactive)
6,Cc1nc(-c2ccc(O)c(O)c2)cs1,103% (inactive)
7,Cc1ccc(S(=O)(=O)Nc2nc(C)cc(N/N=C/c3ccc(O)cc3)n2)cc1,88.8% (inactive)
8,CCOc1cc(/C=C2\SC(=O)N=C2N)ccc1O,109% (inactive)
9,Nc1nc2ccc(N3CCOCC3)cc2s1,109% (inactive)
10,COc1cc(C(=O)Nc2ccc(N(C)C)cc2)cc(OC)c1OC,99.2% (inactive)
11,CN(C)c1ccc(Nc2nc(-c3cccnc3)cs2)cc1,91.9% (inactive)
12,Oc1ccc(-c2csc(Nc3ccccn3)n2)cc1O,113% (inactive)
13,CC(C)c1ccc(S(=O)(=O)N2CCN(CCC(=O)Nc3ccc(N(C)C)cc3)CC2)cc1,84.7% (inactive)
14,Cc1cc(C)nc(SCc2cc(=O)c(OC(=O)c3ccc(S(=O)(=O)N4CCCC4)cc3)co2)n1,83.3% (inactive)
15,CC(=O)c1cccc(S(=O)(=O)N2CCCC(c3nc(-c4ccc(C)o4)no3)C2)c1 (configuration not stated),86.5% (inactive)
16,Nc1nc(-c2ccco2)cs1,116% (inactive)
17,Cc1ccsc1/C=N/n1c(-c2cccnc2)n[nH]c1=S,86.5% (inactive)
18,COc1cc(/C=N/NC(=O)c2ccoc2C)cc(OC)c1O,92.3% (inactive)
19,O=C(CCN1C(=O)/C(=C\c2ccco2)SC1=S)Nc1ccc(C(=O)O)c(O)c1,107% (inactive)
20,O=C(CCN1C(=O)/C(=C/c2ccco2)SC1=S)Nc1ccc(C(=O)O)c(O)c1,98.7% (inactive)
21,COc1cc(/C=N/NC(=O)CSc2ccccn2)ccc1O,97.3% (inactive)
22,Cc1ccc(NC(=O)CN2C(=O)N/C(=C\c3cccn3-c3cccc(C(=O)O)c3)C2=O)cc1,105% (inactive)
23,CN(C)c1ccc(N2C(=O)CC(Nc3ccc(N4CCOCC4)cc3)C2=O)cc1 (configuration not stated),111% (inactive)
24,Oc1ccc(/C=N/Nc2nccnc2Cl)cc1,88.3% (inactive)

row,Structure (SMILES),viability
1,Cc1cc(O)ccc1N/C=C1\CCCC1=O,106% (inactive)
2,CC1(C)N([O-])c2cc([N+](=O)[O-])ccc2[N+]1=O,105% (inactive)
3,O=c1c2c([N+](=O)[O-])cc([N+](=O)[O-])cc2sn1Cc1ccccc1,90% (inactive)
4,Cn1c(SCC(=O)c2ccc(O)c(O)c2)nnc1-c1cccs1,103% (inactive)
5,O=c1cc(-c2ccc(Br)cc2)[nH][nH]1,106% (inactive)
6,O=C(NC(=S)Nc1ccc(O)cc1)c1ccccc1Cl,112% (inactive)
7,COc1cc(/C=N/Nc2nc3ccccc3[nH]2)cc(OC)c1O,86.2% (inactive)
8,Nc1ccc2nc(CCCCCCCCc3nc4ccc(N)cc4[nH]3)[nH]c2c1,91% (inactive)
9,O=c1c2ccccc2sn1-c1nccs1,80% (inactive)
10,Cc1ccnc(-n2sc3ccccc3c2=O)n1,103% (inactive)
11,COc1ccc(/C=N/NC(=O)c2ccoc2C)cc1O,123% (inactive)
12,O=C(Nc1ccc(O)cc1)c1ccc2c(c1)C(=O)N(N1C(=O)c3ccccc3C1=O)C2=O,119% (inactive)
13,CC(C)c1ccc(C2CC(=O)N3CN(C)CSC3=C2C#N)cc1 (configuration not stated),88.2% (inactive)
14,O=C(CCCCl)NC1=NN(c2ccccc2)C(=O)C1,101% (inactive)
15,CCOc1cc(/C=C2/N=C(C)C(C(=O)OC)=C2O)ccc1O,134% (inactive)
16,NC1=NC(=O)/C(=C\c2ccco2)S1,103% (inactive)
17,O=c1[nH]c2ccc(NCc3ccc(F)cc3)cc2[nH]1,93.7% (inactive)
18,C=CCOc1ccccc1CNc1ccc2[nH]c(=O)[nH]c2c1,85.8% (inactive)
19,COc1cc(/C=N/NC(=O)c2ccccc2O)ccc1OC(=O)CC1SC(=O)NC1=O (configuration not stated),104% (inactive)
20,CCOc1cc(/C=N/Nc2nc(-c3cccs3)c(NC(C)=O)s2)ccc1O,85.7% (inactive)
21,COc1cc(/C=N\Nc2nc(-c3cccs3)c(NC(C)=O)s2)ccc1O,94% (inactive)
22,CCN(CC)c1ccc(NC(=O)COC(=O)COc2ccccc2[N+](=O)[O-])cc1,112% (inactive)
23,CCOC(=O)C[n+]1c(C)sc2ccc(OC)cc21,111% (inactive)
24,CC(Nc1ccc(N2CCOCC2)cc1)C(=O)N1c2ccccc2CC1C (configuration not stated),90% (inactive)

row,Structure (SMILES),viability
1,CCOC(=O)c1cc(-c2ccc(N)cc2)sc1N,92.1% (inactive)
2,COc1cc(/C=N/NC(=O)c2cccs2)ccc1O,88.6% (inactive)
3,CCN(CC)c1ccc(/C=N/O)cc1,106% (inactive)
4,Oc1ccc(/C=N/N2CCN(c3ccccn3)CC2)cc1,103% (inactive)
5,COc1cc(/C=N/NC(=O)C2COc3ccccc3O2)ccc1O (configuration not stated),94.2% (inactive)
6,COc1cc(/C(C)=N/NC(=O)CSc2nc3ccccc3[nH]2)ccc1O,84.6% (inactive)
7,O=C(CC1SC(=O)N(c2ccccc2)C1=O)Nc1cccc2ccccc12 (configuration not stated),100% (inactive)
8,Cc1csc(N/N=C/c2ccc(O)c([N+](=O)[O-])c2)n1,91.6% (inactive)
9,CCN(CC)c1ccc(NC(=O)c2cccnc2)c(C)c1,93.7% (inactive)
10,CCN(CC)c1ccc(NC(=O)c2cccc(F)c2)c(C)c1,80.2% (inactive)
11,Oc1ccc(C=Nc2ccc(N3CCOCC3)cc2)c(O)c1,110% (inactive)
12,COc1cc(SC#N)ccc1N=Cc1c(C)[nH]n(-c2ccc(C)cc2C)c1=O,104% (inactive)
13,O=C1c2ccccc2NC2(CCCCC2)N1c1ccc(O)cc1,110% (inactive)
14,CCN(CC)c1ccc(NC(=O)CSc2nnc3nc(C)cc(C)n23)cc1,91.2% (inactive)
15,COC(=O)C1=C(O)/C(=C/c2cccc(OC)c2O)N=C1C,112% (inactive)
16,CC(=O)Nc1ccc(N2CCCCC2)cc1,116% (inactive)
17,CN(C)c1ccc(NC(=O)CN2CCN(c3ccc(F)cc3)CC2)cc1,114% (inactive)
18,COc1cc(/C=N/NC(=O)CNc2n[nH]c(=O)[nH]c2=O)ccc1O,101% (inactive)
19,COc1ccc(OC)c(CCNC(=O)Cn2sc3nc(C)cc(C)c3c2=O)c1,89.5% (inactive)
20,CCN(CC)S(=O)(=O)c1ccc(C(=O)Oc2coc(CSc3nc(C)cc(C)n3)cc2=O)cc1,83.4% (inactive)
21,FC(F)(F)C1CCCN(c2nsc3ccccc23)C1 (configuration not stated),81.8% (inactive)
22,Nc1ncc(N=Nc2cc(C(=O)O)ccc2Cl)s1,127% (inactive)
23,CCn1c(SCC(=O)c2ccc(O)c(O)c2)nnc1-c1ccccc1OC,88% (inactive)
24,COc1cc(/C=N/NC(=O)c2nnn(-c3nonc3N)c2-c2cccs2)ccc1O,87% (inactive)
